In ChEMBL document CHEMBL5724796, “Tm Shift (DSF) assay results for EUbOPEN Chemogenomics Library” (2024) one finds ΔTm data, which are given here for eleven compounds.

Common to all, as to conditions: Compound concentration 20.0 uM
Assay [1] has as its target Tyrosine-protein kinase ABL1 (Homo sapiens) (UniProt P00519).
Assay [2] deals with Bromodomain-containing protein 4 (Homo sapiens) (UniProt O60885).
The target in assay [3] is Cyclin-dependent kinase 2 (Homo sapiens) (UniProt P24941).
Assay [4] deals with Casein kinase I isoform delta (Homo sapiens) (UniProt P48730).
Assay [5] deals with Glycogen synthase kinase-3 beta (Homo sapiens) (UniProt P49841).
For assay [6], the target named is Mitogen-activated protein kinase 1 (Homo sapiens) (UniProt P28482).
In assay [7] the target is T1, Aurora kinase A (Homo sapiens) (UniProt O14965).
T1 sequence (whole entry): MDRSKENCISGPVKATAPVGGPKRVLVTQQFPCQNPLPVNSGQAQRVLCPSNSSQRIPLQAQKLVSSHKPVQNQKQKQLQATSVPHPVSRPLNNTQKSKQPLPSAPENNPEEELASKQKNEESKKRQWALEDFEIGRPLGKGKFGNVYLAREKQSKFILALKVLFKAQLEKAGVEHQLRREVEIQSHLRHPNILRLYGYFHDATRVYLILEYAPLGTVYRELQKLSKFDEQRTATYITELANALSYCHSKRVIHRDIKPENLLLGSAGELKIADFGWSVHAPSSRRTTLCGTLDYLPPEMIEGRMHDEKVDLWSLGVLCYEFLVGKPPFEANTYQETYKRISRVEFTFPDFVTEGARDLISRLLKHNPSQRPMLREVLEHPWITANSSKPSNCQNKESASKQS

The target in assay [8] is T2, Transcription intermediary factor 1-alpha (Homo sapiens) (UniProt O15164).
T2 sequence (whole entry): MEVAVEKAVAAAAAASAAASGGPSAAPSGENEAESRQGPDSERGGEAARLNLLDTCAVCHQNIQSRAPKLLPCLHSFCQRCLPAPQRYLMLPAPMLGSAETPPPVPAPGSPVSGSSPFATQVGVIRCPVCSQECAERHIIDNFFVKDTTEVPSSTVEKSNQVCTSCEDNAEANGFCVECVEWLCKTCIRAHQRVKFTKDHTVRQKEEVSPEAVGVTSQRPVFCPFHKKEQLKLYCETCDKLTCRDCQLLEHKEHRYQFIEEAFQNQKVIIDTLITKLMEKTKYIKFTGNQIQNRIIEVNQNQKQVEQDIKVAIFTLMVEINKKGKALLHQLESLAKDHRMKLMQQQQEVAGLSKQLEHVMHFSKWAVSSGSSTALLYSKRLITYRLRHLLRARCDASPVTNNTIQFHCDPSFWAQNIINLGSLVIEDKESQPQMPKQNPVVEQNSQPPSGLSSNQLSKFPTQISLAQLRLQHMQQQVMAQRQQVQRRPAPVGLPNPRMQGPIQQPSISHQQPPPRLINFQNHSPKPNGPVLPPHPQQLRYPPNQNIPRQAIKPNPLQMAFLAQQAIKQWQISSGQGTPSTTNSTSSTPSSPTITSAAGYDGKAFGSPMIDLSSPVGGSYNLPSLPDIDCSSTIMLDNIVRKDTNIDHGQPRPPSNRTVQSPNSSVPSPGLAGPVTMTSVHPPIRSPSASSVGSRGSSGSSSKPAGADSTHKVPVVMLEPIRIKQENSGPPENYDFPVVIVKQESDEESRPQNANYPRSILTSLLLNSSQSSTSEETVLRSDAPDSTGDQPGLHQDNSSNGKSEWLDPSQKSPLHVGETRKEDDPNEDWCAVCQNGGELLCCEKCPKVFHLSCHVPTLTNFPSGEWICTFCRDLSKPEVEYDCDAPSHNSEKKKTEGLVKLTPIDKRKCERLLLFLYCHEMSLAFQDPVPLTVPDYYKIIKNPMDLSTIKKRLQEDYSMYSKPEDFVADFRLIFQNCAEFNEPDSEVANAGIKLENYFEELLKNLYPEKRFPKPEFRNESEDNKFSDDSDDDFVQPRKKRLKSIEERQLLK

SMILES strings stand for the structures. Non-standard residues stand in square brackets, D forms with d. Residues, ends and D or L forms follow the SMILES beside them. *: point of attachment. Benzoyl(4-OPh) = O=C(c1ccc(Oc2ccccc2)cc1)*; Lys(Et2) = CCN(CC)CCCC[C@H](N)C(=O)O; d(aIle) = CC[C@H](C)[C@@H](N)C(=O)O; Gly(cPent) = N[C@H](C(=O)O)C1CCCC1; NH(propargyl) = C#CCN*

Tyrosine-protein kinase ABL1 (Homo sapiens), sequence (P00519 whole entry): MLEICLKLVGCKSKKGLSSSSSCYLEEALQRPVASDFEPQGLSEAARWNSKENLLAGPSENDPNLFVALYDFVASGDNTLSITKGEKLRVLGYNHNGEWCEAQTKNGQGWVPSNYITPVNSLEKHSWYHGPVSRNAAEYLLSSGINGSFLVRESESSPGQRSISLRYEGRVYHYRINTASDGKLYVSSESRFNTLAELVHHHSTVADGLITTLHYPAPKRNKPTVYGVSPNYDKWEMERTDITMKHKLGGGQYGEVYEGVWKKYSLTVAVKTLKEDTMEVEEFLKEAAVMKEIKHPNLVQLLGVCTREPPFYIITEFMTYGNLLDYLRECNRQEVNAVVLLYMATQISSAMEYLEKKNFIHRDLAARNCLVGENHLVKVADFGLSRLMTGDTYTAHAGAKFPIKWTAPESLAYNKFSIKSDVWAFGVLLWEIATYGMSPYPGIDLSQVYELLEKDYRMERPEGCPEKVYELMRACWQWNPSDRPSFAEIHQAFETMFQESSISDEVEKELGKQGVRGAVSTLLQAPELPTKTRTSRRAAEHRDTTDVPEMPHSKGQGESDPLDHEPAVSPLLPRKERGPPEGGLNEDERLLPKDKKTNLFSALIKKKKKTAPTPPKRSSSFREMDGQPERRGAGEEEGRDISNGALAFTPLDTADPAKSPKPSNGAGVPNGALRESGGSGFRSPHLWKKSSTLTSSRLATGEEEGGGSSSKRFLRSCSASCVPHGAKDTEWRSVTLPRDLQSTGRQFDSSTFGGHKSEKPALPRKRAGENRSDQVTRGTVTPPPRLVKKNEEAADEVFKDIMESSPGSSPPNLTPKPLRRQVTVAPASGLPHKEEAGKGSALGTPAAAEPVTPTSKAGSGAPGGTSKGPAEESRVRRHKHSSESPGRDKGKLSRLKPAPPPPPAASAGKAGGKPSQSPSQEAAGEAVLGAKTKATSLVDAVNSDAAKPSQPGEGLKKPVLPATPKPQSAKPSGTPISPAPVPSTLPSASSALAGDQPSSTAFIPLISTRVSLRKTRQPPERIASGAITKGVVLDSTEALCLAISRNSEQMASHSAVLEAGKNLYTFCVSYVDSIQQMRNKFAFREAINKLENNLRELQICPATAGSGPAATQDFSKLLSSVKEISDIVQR
Casein kinase I isoform delta (Homo sapiens), sequence (P48730 whole entry, looked up, canonical isoform): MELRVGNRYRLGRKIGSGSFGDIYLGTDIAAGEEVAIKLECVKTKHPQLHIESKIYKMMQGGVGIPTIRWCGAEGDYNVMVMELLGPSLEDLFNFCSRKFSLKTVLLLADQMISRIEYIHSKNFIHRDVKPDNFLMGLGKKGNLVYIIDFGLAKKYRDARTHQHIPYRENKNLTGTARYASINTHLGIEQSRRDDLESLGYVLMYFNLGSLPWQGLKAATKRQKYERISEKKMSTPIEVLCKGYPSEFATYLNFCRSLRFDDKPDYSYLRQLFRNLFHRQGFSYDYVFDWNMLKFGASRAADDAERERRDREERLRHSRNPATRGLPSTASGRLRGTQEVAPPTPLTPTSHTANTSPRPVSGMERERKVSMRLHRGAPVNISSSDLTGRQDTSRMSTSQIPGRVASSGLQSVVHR
Mitogen-activated protein kinase 1 (Homo sapiens), sequence (P28482 whole entry): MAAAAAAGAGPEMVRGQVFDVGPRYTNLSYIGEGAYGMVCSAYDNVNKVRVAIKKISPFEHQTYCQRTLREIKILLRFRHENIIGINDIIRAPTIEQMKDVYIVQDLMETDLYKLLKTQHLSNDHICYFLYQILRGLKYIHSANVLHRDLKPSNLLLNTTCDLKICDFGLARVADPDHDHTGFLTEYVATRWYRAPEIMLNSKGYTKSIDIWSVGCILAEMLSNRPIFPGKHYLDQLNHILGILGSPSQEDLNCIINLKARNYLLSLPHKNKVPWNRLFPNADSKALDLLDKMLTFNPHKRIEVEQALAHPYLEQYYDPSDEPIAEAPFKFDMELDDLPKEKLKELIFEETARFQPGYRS
Glycogen synthase kinase-3 beta (Homo sapiens), sequence (P49841 whole entry, looked up): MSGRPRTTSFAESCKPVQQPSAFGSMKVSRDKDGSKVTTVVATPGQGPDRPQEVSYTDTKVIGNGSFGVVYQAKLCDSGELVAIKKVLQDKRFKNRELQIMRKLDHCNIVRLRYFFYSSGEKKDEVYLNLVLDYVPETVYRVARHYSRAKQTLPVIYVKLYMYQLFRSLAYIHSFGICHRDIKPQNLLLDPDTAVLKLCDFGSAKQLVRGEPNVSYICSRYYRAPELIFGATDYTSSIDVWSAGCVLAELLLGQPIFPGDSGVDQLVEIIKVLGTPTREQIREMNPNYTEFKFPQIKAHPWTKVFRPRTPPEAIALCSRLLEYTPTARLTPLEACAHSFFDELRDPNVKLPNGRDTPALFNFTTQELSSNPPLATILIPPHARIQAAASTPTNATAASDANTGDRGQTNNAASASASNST

In the case of `O=C(O)C1=CCCN(CCOC(c2ccc(C(F)(F)F)cc2)c2ccc(C(F)(F)F)cc2)C1`, the ΔTm is 0.71 °C in assay [1]; -3.83 °C in assay [2]; -0.13 °C in assay [3]; -0.26 °C in assay [4]; -0.54 °C in assay [5]; 0.12 °C in assay [6]. For the same compound, the ΔTm is -2.7 °C in assay [7] and 0.08 °C in assay [8].
With `N#Cc1ccc(N2N=C3c4ccc(C(=O)O)cc4CC[C@@H]3[C@@H]2C2CCCC2)cc1Cl`, the ΔTm in assay [1] was -2.47 °C; in assay [2], 0 °C; in assay [3], -2.04 °C; in assay [4], -4.9 °C; in assay [5], 0 °C; in assay [6] it was -9.49 °C. In addition, the ΔTm in assay [7] is 0.42 °C; in assay [8] it was 1.43 °C.
As to `COC(=O)C[C@@H]1N=C(c2ccc(Cl)cc2)c2c(sc(C)c2C)-n2c(C)nnc21`, the ΔTm in assay [1] is -0.09 °C; in assay [2], 12.3 °C; in assay [3] it was -0.41 °C; in assay [4], 0.16 °C; in assay [5], -0.01 °C; in assay [6], -0.21 °C. Also, the ΔTm is -1.3 °C in assay [7] and -0.91 °C in assay [8].
`CC(C)=C[C@H]1C[C@H](C)[C@]2(CC[C@]3(C)C[C@H]4[C@H](C(=O)C[C@@]4(C)O)/C(C=O)=C\C[C@H]32)O1`: the ΔTm in assay [1] was -0.34 °C; in assay [2], -1.06 °C; in assay [3] it was -0.29 °C; in assay [4], -0.36 °C; in assay [5] it was -0.53 °C; in assay [6], -0.16 °C. For the same compound, the ΔTm in assay [7] and in assay [8] was -1.12 °C throughout.
On to `Fc1ccc(C(OCCN2CCN(CCCc3ccccc3)CC2)c2ccc(F)cc2)cc1`, for which the ΔTm in assay [1] was 0.53 °C; in assay [2] it was -4.03 °C; in assay [3] it was -0.37 °C; in assay [4], -0.45 °C; in assay [5], -0.66 °C; in assay [6] it was 0.05 °C. Also, the shift in melting temperature (ΔTm) in assay [7] was -2.65 °C; in assay [8] it was -0.53 °C.
Consider `C[C@]12O[C@H](C[C@]1(O)CO)n1c3ccccc3c3c4c(c5c6ccccc6n2c5c31)CNC4=O`, for which the ΔTm in assay [2] is -1.2 °C; in assay [3], 9.18 °C; in assay [4] it was 2.18 °C; in assay [5] it was 4.78 °C; in assay [6], 0.35 °C; in assay [7] it was 8.79 °C. Besides, in assay [8], the ΔTm is -0.11 °C.
As to `Nc1cc2c3c(c1)C(c1ccccc1)=N[C@@H](NC(=O)c1cccnc1)C(=O)N3CC2`, the ΔTm in assay [1] is 0.6 °C; in assay [2] it was -0.29 °C; in assay [3], 0.3 °C; in assay [4], -0.17 °C; in assay [5] it was -0.38 °C; in assay [6], 0.37 °C. Further, the ΔTm is -2.21 °C in assay [7] and -0.79 °C in assay [8].
Take `Nc1cccc(CNC(=O)c2ccc(Oc3ccc(OCc4cccc(F)c4)cc3)nc2)c1`: the ΔTm in assay [1] was 1.07 °C; in assay [2], -0.91 °C; in assay [3], 0.38 °C; in assay [4], -0.56 °C; in assay [5], 1.13 °C; in assay [6], -0.86 °C. Moreover, the values for the ΔTm in assay [7] and in assay [8] were -1.57 °C and 0.24 °C, respectively.
For `COc1cc(C)[nH]c(=O)c1CNC(=O)c1c(C)n([C@H](C)C2CCN(CC(F)(F)F)CC2)c2ccccc12`, the ΔTm was 0.27 °C in assay [1]; -2.03 °C in assay [2]; -0.09 °C in assay [3]; 0.08 °C in assay [4]; -0.64 °C in assay [5]; -0.27 °C in assay [6]. In addition, the ΔTm in assay [7] was 0.25 °C; in assay [8], -1.56 °C.
As to `C#CCNC(=O)[C@H](CO)NC(=O)[C@H](CCCCN(CC)CC)NC(=O)[C@H](NC(=O)[C@@H](NC(=O)c1ccc(Oc2ccccc2)cc1)C1CCCC1)[C@@H](C)CC` ({Benzoyl(4-OPh)}-[Gly(cPent)][d(aIle)][Lys(Et2)]S-{NH(propargyl)}), the ΔTm in assay [1] is 0.66 °C; in assay [2], -3.19 °C; in assay [3] it was -0.21 °C; in assay [4], 0.55 °C; in assay [5], -0.46 °C; in assay [6], 0.25 °C. The ΔTm was 0.59 °C in assay [7] and -3.76 °C in assay [8].
Consider `C=CCO/N=C1\c2ccccc2-c2nc(C#N)c(C#N)nc21`, for which the ΔTm in assay [1] was 0.13 °C; in assay [2], -2.12 °C; in assay [3] it was 0.55 °C; in assay [4], -1.63 °C; in assay [5] it was 0.17 °C; in assay [6], -0.02 °C. The ΔTm is -2.47 °C in assay [7] and 0.9 °C in assay [8].

The term ΔTm denotes the shift of the melting midpoint relative to a reference.
